Among all 2,100 compounds or so, about 940 (45%) were called active. Inconclusive results (about 48%) are left out. Calls come from the whole dose curve; as a rule, active = well fitted inhibition curve with a large enough effect; inconclusive = small, poorly fitted or top-dose-only effect; inactive = no such curve, though single readings can be large or run the other way. So high a share suggests a set chosen from earlier hits. The list shows a part of the results.
Potency is the fitted concentration of half-maximal effect.

This test can be described thus: Confirmatory qHTS for Inhibitors of ATXN expression. Note: nearly all actives have a fitted effect of over 65% in size. The settings on record: ATXN2-luciferase reporter cells, luminescence, 24 h; series mostly up to 11.5 µM. Put shortly: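 A titration, incubated 24 h with reporter cells expressing ATXN2-luciferase. Luminescence (SteadyGlo) gives ATXN2 expression, multiplexed GF-AFC fluorescence gives viability; normalised to DMSO and medium-only wells.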
Consider `CC(=O)c1ccc(N2CCN(CC(O)COC(c3ccccc3)c3ccccc3)CC2)cc1` (stereo not drawn), for which the Potency entry is “inactive”.
Regarding `O=C(NCCc1csc(-c2cccnc2)n1)c1cccc(Cl)c1`, the Potency entry is “inactive”.
Turning to `O=C(N/N=C/c1cc(Br)ccc1OC(=O)c1ccc(Br)cc1)c1ccncc1`, the Potency is 2820 nM (active).
For `O=C(N/N=C/c1cc(Cl)ccc1O)c1ccccc1Br`, the Potency was 3980 nM (active).
Take `O=C(CP(=O)(c1ccccc1)c1ccccc1)N/N=C/c1cc(Br)cc(Br)c1O`: the Potency was 1580 nM (active).
The value for `CN(C)c1ccc(C(=O)N/N=C/c2cc(Br)cc(Br)c2O)cc1` was 1410 nM (active); that for `C/C(=N\N=C(N)N)c1ccc(Cl)cc1Cl` was 15800 nM (active).
For the compound `COc1ccc(C(=O)N/N=C/c2cc(Br)ccc2O)cc1OC`, the Potency is 3160 nM (active).
The value for `COc1ccc(O)c(/C=N/NC(=O)c2ccc(CSc3nc(C)cc(C)n3)cc2)c1` was 2820 nM (active).
Turning to `CCOC(=O)C(NS(=O)(=O)c1ccc(C)cc1)(C(F)(F)F)P(=O)(OCC(C)C)OCC(C)C` (stereo not drawn), the Potency entry was “inactive”.
In the case of `O=C(N/N=C/c1cc(Br)cc(Br)c1O)c1cccc(N2CCCC2=O)c1`, the Potency was 2000 nM (active).
Take `CCC(O)(CC)C(=O)N/N=C/c1cc(Br)cc(Br)c1O`: the Potency is 17800 nM (active).
For `O=C(N/N=C/c1cc(Br)ccc1O)C(c1ccncc1)N1CCOCC1` (stereo not drawn), the Potency is 14100 nM (active).
With `O=C(N/N=C/c1cc(Br)cc(Br)c1O)c1ccncc1`, the Potency is 2820 nM (active).
For `O=C(N/N=C/c1cc(Br)ccc1O)c1ccncc1`, the Potency is 794 nM (active).
Take `CC1(C)Cc2ccccc2C(NNC(=O)c2ccccn2)=N1`: the Potency was 15800 nM (active).
For the compound `O=C(CNC(=O)c1ccccc1Br)N/N=C/c1cc(Br)ccc1O`, the Potency is 2000 nM (active).
The value for `O=C(CNC(=O)c1ccccc1Br)N/N=C/c1ccccc1O` was 15800 nM (active); that for `O=C(CCc1ccccc1)N/N=C/c1cc(Br)ccc1O` was 1120 nM (active).
For the compound `O=C(N/N=C/c1cc(Br)cc(Cl)c1O)c1ccc2c(c1)OCO2`, the Potency was 3980 nM (active).
`COc1ccc(O)c(/C=N/NC(=O)c2ccc(OCc3cccc(Br)c3)cc2)c1`: the Potency was 891 nM (active).
Consider `CC(C)CC(=NNC(=O)c1ccncc1)c1cc(Cl)ccc1O`, for which the Potency was 708 nM (active).
Regarding `COC(=O)c1cn(NC(=O)c2cc([N+](=O)[O-])ccc2F)c(=O)c2ccccc12`, the Potency is 2000 nM (active).
Regarding `CCOC(=O)c1c(NC(=O)COC(=O)CNC(=O)c2ccco2)sc(C)c1C`, the Potency is 2510 nM (active).
Turning to `O=C(CNC(=O)c1ccc2c(c1)OCO2)N/N=C/c1cc(Br)ccc1O`, the Potency was 3550 nM (active).
`O=C(N/N=C/c1cc(Cl)ccc1O)c1ccncc1`: the Potency was 3160 nM (active).
With `CCc1ccc(-c2nc(CS(=O)CC(=O)NCc3ccco3)c(C)o2)cc1` (stereo not drawn), the Potency is 398 nM (active).
For `c1ccc(Cn2c(-c3ccccc3)c[n+]3c2SCCC3)cc1`, the Potency entry is “inactive”.
